Of roughly 7,900 targets only a part is listed; those with a hit were picked by preference. About 0.6% of all pairs of compound and target were hits.
How the values were obtained:
Experiment in all cases: log2 fold change, soluble protein after heating vs DMSO (PISA); higher = thermal stabilisation; K562 cells, 10 uM, 30 min; active = over 0.2 and 3.5 SD of the protein, either way, in both replicates (recomputed)
[1] = compound: C1=CC=C(C=C1)[C@H](COC2=CC3=C(C=C2)NC(=O)N3)NC(=O)C4=CC=CN(C4=O)CC5=CC(=C(C=C5)F)F
Method in brief: (§1)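 Soluble protein was defined as the supernatant after 21,000xg for 90 min. It came from K562 cells at 2×10^6 cells/mL given 10 μM compound for 30 min, heated in aliquots for 3 min across 48°C-58°C, pooled, and extracted in PBS with 0.5% NP-40 at 4°C, and was quantified by TMTpro 16plex LC-MS/MS with equalised channel sums. Thermal stability against control samples, from duplicates, is reported as log2 fold change.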

[2] = compound: CC1=C(SC2=C1C(=N[C@H](C3=NN=C(N32)C)CC(=O)N)C4=CC=C(C=C4)Cl)C
Method in brief: as §1

[3] = compound: CC1=C2C(=CC=C1)N=C(N(C2=O)C3=CC=CC=C3C)CN4C=NC5=C(N=CN=C54)N
Method in brief: as §1

[4] = compound: Cc1sc2c(c1C)C(c1ccc(Cl)cc1)=N[C@@H](CC(=O)OC(C)(C)C)c1nnc(C)n1-2
Method in brief: as §1

[5] = compound: c1ccc([C@@H]2C[C@H]2NC2CCNCC2)cc1
Method in brief: as §1

Measured: log2 fold change

MAGOHB (UniProt Q96A72)
Sequence of UniProt Q96A72 (Q96A72 whole entry, looked up): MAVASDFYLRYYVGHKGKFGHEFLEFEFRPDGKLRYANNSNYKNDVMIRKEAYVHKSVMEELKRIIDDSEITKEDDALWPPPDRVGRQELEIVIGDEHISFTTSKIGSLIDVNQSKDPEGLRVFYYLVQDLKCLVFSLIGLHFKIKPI
inactive: [1] 0.02 | [2] 0.042 | [3] 0.079 | [4] -0.153 | [5] -0.129

MEPCE (UniProt Q7L2J0)
Sequence of UniProt Q7L2J0 (Q7L2J0 whole entry, looked up): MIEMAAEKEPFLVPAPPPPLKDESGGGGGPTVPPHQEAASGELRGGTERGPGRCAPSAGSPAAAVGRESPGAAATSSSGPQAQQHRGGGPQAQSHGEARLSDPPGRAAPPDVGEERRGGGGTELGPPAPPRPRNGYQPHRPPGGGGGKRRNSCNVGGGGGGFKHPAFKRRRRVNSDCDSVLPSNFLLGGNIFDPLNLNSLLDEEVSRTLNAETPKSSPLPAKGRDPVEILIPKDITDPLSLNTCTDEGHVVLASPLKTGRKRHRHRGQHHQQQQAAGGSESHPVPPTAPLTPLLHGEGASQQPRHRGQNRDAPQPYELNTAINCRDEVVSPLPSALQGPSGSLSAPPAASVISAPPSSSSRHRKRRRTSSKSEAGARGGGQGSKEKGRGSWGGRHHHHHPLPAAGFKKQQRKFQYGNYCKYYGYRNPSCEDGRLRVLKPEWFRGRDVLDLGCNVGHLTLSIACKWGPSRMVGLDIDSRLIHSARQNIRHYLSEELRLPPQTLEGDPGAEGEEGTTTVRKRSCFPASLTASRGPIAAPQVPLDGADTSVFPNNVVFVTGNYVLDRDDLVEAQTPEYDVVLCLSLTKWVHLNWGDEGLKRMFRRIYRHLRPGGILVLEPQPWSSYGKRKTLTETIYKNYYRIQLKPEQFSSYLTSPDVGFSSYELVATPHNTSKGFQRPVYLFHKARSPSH
inactive: [1] 0.017 | [2] 0.001 | [3] 0.064 | [4] 0.028 | [5] 0.008

MFN2 (UniProt O95140)
Sequence of UniProt O95140 (O95140 whole entry, looked up): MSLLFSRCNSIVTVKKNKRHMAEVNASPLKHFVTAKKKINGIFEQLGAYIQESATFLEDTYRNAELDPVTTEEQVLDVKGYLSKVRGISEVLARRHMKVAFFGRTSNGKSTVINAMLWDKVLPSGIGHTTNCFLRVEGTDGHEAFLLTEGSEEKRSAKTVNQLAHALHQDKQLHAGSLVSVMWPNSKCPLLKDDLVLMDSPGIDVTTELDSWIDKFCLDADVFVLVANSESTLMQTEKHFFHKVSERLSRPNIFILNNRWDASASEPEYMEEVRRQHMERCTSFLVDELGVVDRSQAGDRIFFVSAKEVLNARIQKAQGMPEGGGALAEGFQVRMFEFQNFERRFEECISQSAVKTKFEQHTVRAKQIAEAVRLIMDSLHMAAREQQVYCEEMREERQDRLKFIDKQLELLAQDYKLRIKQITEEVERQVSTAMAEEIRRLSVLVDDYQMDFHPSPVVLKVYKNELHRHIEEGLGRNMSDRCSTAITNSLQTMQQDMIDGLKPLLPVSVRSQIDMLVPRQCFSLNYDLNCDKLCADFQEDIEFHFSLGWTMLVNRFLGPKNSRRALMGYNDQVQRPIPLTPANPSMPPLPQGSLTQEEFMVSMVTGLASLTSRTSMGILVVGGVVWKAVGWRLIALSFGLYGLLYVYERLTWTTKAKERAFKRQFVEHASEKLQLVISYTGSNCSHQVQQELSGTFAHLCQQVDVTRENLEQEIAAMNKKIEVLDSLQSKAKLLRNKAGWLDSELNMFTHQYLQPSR
inactive: [1] 0.01 | [2] 0.038 | [3] 0.013 | [4] -0.026 | [5] 0.001

MAGEA8 (UniProt P43361)
Sequence of UniProt P43361 (P43361 whole entry, looked up): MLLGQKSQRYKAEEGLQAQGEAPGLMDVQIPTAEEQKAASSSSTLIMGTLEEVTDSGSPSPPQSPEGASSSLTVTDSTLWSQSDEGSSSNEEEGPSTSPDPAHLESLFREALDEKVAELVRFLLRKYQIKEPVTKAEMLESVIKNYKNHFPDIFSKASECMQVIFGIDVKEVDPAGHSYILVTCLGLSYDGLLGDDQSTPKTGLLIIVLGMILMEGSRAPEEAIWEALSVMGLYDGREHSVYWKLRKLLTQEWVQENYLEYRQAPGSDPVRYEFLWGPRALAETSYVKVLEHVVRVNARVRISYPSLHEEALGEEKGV
inactive: [1] 0.075 | [2] -0.035 | [3] 0.02 | [4] -0.119 | [5] 0.077

MEAK7 (UniProt Q6P9B6)
Sequence of UniProt Q6P9B6 (Q6P9B6 whole entry, looked up): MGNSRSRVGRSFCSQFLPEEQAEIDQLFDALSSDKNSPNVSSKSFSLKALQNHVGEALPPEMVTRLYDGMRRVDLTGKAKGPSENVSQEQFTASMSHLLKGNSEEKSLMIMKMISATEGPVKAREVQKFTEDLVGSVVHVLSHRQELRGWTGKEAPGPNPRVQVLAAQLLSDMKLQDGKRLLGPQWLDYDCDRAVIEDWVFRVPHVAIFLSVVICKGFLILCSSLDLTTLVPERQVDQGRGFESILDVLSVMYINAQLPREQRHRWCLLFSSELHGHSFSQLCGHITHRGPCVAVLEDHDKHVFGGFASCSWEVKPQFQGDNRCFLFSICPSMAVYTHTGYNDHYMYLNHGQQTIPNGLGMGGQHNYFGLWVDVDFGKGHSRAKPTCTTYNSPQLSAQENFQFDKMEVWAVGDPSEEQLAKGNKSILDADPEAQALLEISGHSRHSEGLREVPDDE
inactive: [1] -0.009 | [2] 0.051 | [3] 0.042 | [4] -0.009 | [5] -0.048

KLHL18 (UniProt O94889)
Sequence of UniProt O94889 (O94889 whole entry, looked up): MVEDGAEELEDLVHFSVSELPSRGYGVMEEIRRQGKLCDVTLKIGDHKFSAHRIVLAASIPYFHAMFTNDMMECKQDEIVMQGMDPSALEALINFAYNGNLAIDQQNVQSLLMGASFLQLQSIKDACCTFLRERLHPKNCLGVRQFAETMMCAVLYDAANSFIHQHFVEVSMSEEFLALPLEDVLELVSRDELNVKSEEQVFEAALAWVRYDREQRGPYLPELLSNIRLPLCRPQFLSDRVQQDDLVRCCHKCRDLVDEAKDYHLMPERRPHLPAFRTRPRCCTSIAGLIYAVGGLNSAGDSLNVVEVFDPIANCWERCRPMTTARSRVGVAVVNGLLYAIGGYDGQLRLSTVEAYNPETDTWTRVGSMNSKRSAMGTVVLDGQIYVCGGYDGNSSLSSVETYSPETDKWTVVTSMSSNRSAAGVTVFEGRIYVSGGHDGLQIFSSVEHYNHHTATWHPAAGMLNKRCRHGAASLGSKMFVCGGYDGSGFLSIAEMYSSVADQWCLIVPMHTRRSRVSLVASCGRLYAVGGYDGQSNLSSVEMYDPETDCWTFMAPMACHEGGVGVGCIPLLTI
inactive: [1] 0.014 | [2] 0.101 | [3] 0.135 | [4] 0.017 | [5] -0.021

MAPKAPK3 (UniProt Q16644)
Sequence of UniProt Q16644 (Q16644 whole entry, looked up): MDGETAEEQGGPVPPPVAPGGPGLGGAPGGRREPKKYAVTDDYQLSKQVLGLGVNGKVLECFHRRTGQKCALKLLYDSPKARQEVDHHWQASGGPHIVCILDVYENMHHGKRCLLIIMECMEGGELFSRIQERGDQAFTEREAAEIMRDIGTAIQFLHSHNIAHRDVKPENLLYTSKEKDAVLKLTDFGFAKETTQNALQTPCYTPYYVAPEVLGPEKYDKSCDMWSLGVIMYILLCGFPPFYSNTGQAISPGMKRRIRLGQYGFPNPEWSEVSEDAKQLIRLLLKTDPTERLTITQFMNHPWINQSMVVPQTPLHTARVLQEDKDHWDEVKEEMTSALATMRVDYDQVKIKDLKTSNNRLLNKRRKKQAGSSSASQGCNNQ
inactive: [1] -0.122 | [2] 0.013 | [3] 0.027 | [4] -0.034 | [5] -0.109

ILK (UniProt Q13418)
Sequence of UniProt Q13418 (Q13418 whole entry, looked up): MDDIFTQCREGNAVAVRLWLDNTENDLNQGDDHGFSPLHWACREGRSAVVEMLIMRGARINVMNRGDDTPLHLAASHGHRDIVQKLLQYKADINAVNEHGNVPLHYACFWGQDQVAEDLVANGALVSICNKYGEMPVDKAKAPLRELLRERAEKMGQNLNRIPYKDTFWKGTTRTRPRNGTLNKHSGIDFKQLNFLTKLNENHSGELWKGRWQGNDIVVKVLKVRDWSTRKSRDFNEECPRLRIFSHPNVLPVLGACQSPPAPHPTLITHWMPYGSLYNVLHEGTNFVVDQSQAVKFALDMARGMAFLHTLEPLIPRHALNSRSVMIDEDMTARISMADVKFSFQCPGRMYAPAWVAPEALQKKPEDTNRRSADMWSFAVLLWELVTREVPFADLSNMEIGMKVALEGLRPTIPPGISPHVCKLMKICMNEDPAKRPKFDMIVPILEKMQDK
inactive: [1] -0.081 | [2] 0.017 | [3] 0.132 | [4] 0.053 | [5] -0.087

MIEN1 (UniProt Q9BRT3)
Sequence of UniProt Q9BRT3 (Q9BRT3 whole entry, looked up): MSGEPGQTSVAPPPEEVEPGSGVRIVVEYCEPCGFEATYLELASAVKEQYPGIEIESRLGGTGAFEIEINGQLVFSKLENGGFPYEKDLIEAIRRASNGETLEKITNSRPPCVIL
inactive: [1] 0.035 | [2] 0.101 | [3] 0.014 | [4] -0.097 | [5] 0.019

— the supplement of paper PMC10849652
